Among all 69,000 compounds or so, about 8,600 (12%) showed an effect of 50% or more. What follows is part of a selection rich in strong results, with near analogues and random picks from the rest.

The assay relates to Plasmodium berghei. The assay can be described thus: Screen against P. berghei liver stage (PbLuc), transformed with Luciferase, at 10uM. It is filed as functional, HepG2. As to conditions: tested at 10 uM.
For the compound `CS(=O)(=O)NC[C@H]1Cn2c(-c3ccc(F)cc3)cnc2CO1`, the INHIBITION is 51.7%.

As for `CCn1cc(CCC(=O)NCc2csc(C3CC3)n2)c(C)n1`, the INHIBITION was 22.9%.

As for `Cc1ccc(N2CCN(C)c3ncccc3C2)nn1`, the INHIBITION is given as 48.2%.

Turning to `NC(=O)NC(=O)CCN1CCCC1c1nc(C2CCCCC2)co1` (stereo not drawn), the INHIBITION was -5.33%.

For the compound `COc1ccc(F)cc1-c1ccccc1CC1CNCCNC1=O` (stereo not drawn), the INHIBITION is on record as 23.595%.

As for `Cc1cc(C)nc(C2CCN(C(=O)c3cnco3)C2)n1` (stereo not drawn), the INHIBITION amounted to -8.12%.

For the compound `COC(=O)[C@@H]1C[C@H](NC(=O)Cn2c(=O)cc(C)c3ccccc32)CN1C`, the INHIBITION was -4.4%.

For `O=C([C@H]1COC[C@H]2CN(C3CCCC3)C[C@H]21)N1CCCO1`, the INHIBITION was 71.4%.

`CC1(C)Cc2nc(C(C)(C)C)ncc2C(NC(=O)C2(N)CC2)C1` (stereo not drawn): the INHIBITION is on record as -10.9%.

In the case of `Cc1ccnc(CC(C)N(C)c2cc(C3CCNCC3)nc(C)n2)c1` (stereo not drawn), the INHIBITION was determined as 36.9%.

On to `CN1N=C(C(=O)N2CCCC(n3cccn3)C2)CCC1=O` (stereo not drawn), for which the INHIBITION is given as 11.9%.

Turning to `Cn1ccc(C(=O)N2CCC(Cc3cccc4ncccc34)CC2)n1`, the INHIBITION amounted to 42.6%.

With `Cc1nc(C)n(CC2CCCN2Cc2nc(C)c3ccccc3n2)n1` (stereo not drawn), the INHIBITION is 17.4%.

Consider `CC(=O)N1N=C(c2cccs2)OC1C(=O)Nc1ccc(C)cc1` (stereo not drawn), for which the INHIBITION is recorded as -25.1%.

Regarding `CCS(=O)(=O)Nc1ccc2c(c1)C1(CCOCC1)CN2C`, the INHIBITION was 46.6%.

`COCc1ccc(C(=O)NS(=O)(=O)c2ccc3c(c2)CCC(=O)N3)cc1`: the INHIBITION worked out at 61.8%.

Take `O=C1CCC(c2nc(C3CCNCC3)no2)N1` (stereo not drawn): the INHIBITION amounted to 55.8%.

Take `CCS(=O)(=O)N1CCC2(CCCN(Cc3ccc(F)c(F)c3)C2=O)C1` (stereo not drawn): the INHIBITION was 39.4%.

Consider `CCc1nnc2n1CCN(CC(O)CN1CCC(C)CC1)C2` (stereo not drawn), for which the INHIBITION amounted to 30.3%.

`CC(=O)N[C@@H]1Cc2ccccc2[C@H]1Nc1cc(C2CC2)ncn1`: the INHIBITION is recorded as 35%.

Consider `CC(=O)N1CCC(C(=O)NCCc2c[nH]c3cc(C)ccc23)CC1`, for which the INHIBITION was 11.9%.

Consider `Cc1ccoc1C(=O)N1C[C@H](OCc2cccnc2)[C@H]2OCCC[C@H]21`, for which the INHIBITION was determined as 33.4%.

Turning to `CCN1C[C@H]2C3(CCN(C(C)=O)CC3)CC[C@@]2(C(=O)N(C)C)C1`, the INHIBITION turned out to be 36.7%.

With `CC(=O)NCC(=O)Nc1cc(C)n(-c2ccc(Cl)cc2Cl)n1`, the INHIBITION is 50%.

Take `CC(C)CCN(CCC(C)C)Cc1nc2c(cnn2C)c(=O)[nH]1`: the INHIBITION was -11.58%.

In the case of `CCc1nccn1CC(=O)Nc1cccc(C(=O)OC)c1`, the INHIBITION was -10.9%.

With `COc1ccc(CNCC(O)c2cccc(O)c2)cc1Br` (stereo not drawn), the INHIBITION was determined as 14.5%.

With `CS(=O)(=O)NC[C@]12COC[C@H]1CN(C(=O)C1CCCCC1)C2`, the INHIBITION amounted to 13.6%.

Take `O=C1CCc2cc(S(=O)(=O)NC(=O)c3ccc4c(c3)CCO4)ccc2N1`: the INHIBITION is 44.7%.

`COc1nn(C)c2c1CCCN(C(=O)c1cccc(C)n1)C2`: the INHIBITION was 31.2%.

For `CN(Cc1ccsc1)C(=O)Nc1ccc(N(C)C)nc1`, the INHIBITION worked out at 33.8%.

As to `O=C(CCc1cncc(F)c1)NS(=O)(=O)c1ccc(F)cc1F`, the INHIBITION is recorded as 30.3%.

In the case of `COC(=O)CN(C(=O)c1ccc(-n2ccnc2)cc1)C1CC1`, the INHIBITION is on record as 6.23%.

Take `O=C(c1cccnc1Oc1ccc(Cl)cc1)N1CC[C@@H](O)C1`: the INHIBITION is 11.5%.

Turning to `CC(=O)N1CCC2(CC1)c1ncc(-c3cccnc3)n1CCN2C`, the INHIBITION is 58.4%.

In the case of `CC1CCc2nc(NS(=O)(=O)c3cnn(C)c3)sc2C1` (stereo not drawn), the INHIBITION is reported as 33.4%.

As for `CCN(C)C(=O)Cn1c(-c2ccco2)nn(-c2ccccc2OC)c1=O`, the INHIBITION is listed as 33.3%.

Turning to `CCC[C@@H]1CN(Cc2ccccc2-c2ccco2)C[C@H]1NC(C)=O`, the INHIBITION is recorded as -20%.

Consider `CCN(CC)CC1CN(Cc2cccc(C#N)c2)Cc2nccn2C1` (stereo not drawn), for which the INHIBITION is listed as -16.9%.

`O=C(CCOc1ccccc1F)N1CCOCC1`: the INHIBITION was 48.2%.

As for `COc1ccc(C(=O)N2CCCS2(=O)=O)cc1`, the INHIBITION was -11.4%.

Consider `Cc1nccn1-c1cc(CNC(=O)CCS(=O)(=O)C2CCCC2)ccn1`, for which the INHIBITION came out at 5.9%.

With `Cc1cc(CC(C)Nc2ncnc3cccc(F)c23)[nH]n1` (stereo not drawn), the INHIBITION is 19.3%.

On to `Cc1noc(C)c1CC(=O)NCCN1CCN(S(C)(=O)=O)CC1`, for which the INHIBITION is recorded as -47.8%.

As for `COc1nc2c(cc1C(=O)NCc1noc(-c3ccco3)n1)CCC2`, the INHIBITION is 55%.

As for `O=S(=O)(NC1=NCN(CCc2cccs2)CN1)c1ccc(Cl)cc1`, the INHIBITION is listed as 17%.

Turning to `CC(C)(C)C(CCO)NC(=O)Nc1ccccc1` (stereo not drawn), the INHIBITION is listed as 43.7%.

Turning to `O=C(CCn1cccn1)N1CCSCC1`, the INHIBITION is given as 4.55%.

Turning to `CC(C)[C@@H](CO)Nc1cc(-c2cn[nH]c2)ncn1`, the INHIBITION worked out at 56%.

On to `O=C(c1cccs1)N1CCC2(C1)c1ccccc1S(=O)(=O)N2CC1CC1` (stereo not drawn), for which the INHIBITION came to 51.2%.

On to `COCCN(Cc1ccoc1)S(=O)(=O)c1ccc(OC)c(Cl)c1`, for which the INHIBITION is recorded as 25.4%.

For `CSc1nnc(CC2CCN(C(=O)CCc3cccnc3)CC2)n1C`, the INHIBITION was 51.7%.

`CN(C)C(=O)c1cccc(CN2CCN(CC(O)C(C)(C)C)CC2)c1` (stereo not drawn): the INHIBITION came to -13.5%.

These data come from ChEMBL document CHEMBL4513216, “Probing the Open Global Health Chemical Diversity Library for Multistage-Active Starting Points for Next-Generation Antimalarials” (ACS Infect Dis, 2020).
